Measurements as given in the supplement of paper PMC12669032.
A number with no mark means an inactive call.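 How the source made its calls: active = AUC reduced over 20% with Padj below 0.05 in at least 2 of 3 replicates; inactive = otherwise.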

Key:
Experiment in all cases: growth AUC relative to DMSO control (median of replicates) (fraction); higher = more growth (less inhibition), active = hit call of the paper
Details in all cases: 20 µM; 24 h
Coprococcus comes = tested on: Coprococcus comes
How it was run: (§1)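 Gut bacterial monocultures were grown anaerobically at 37 °C in mGAM from a starting OD600 of 0.05 with 20 µM compound (1% DMSO), in round-bottom 96-well plates under pierced gas-permeable seals, and OD600 was read hourly for 24 h. With the minimum OD set to 0, area under the growth curve was normalised to the plate median of solvent-only wells, or to row and column medians on the industrial chemical plate. Each value is the median of three biological replicates grown on separate days.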

Escherichia coli ED1a = tested on: Escherichia coli ED1a
How it was run: as §1

Escherichia coli IAI1 = tested on: Escherichia coli IAI1
How it was run: as §1

Eubacterium rectale = tested on: Eubacterium rectale
How it was run: as §1

[1] = tested on: Fusobacterium nucleatum subsp. animalis
How it was run: as §1

Lactobacillus gasseri = tested on: Lactobacillus gasseri
How it was run: as §1

Lactobacillus paracasei = tested on: Lactobacillus paracasei
How it was run: as §1

Odoribacter splanchnicus = tested on: Odoribacter splanchnicus
How it was run: as §1

[2] = tested on: Parabacteroides distasonis
How it was run: as §1

Parabacteroides merdae = tested on: Parabacteroides merdae
How it was run: as §1

Roseburia intestinalis = tested on: Roseburia intestinalis
How it was run: as §1

Streptococcus salivarius = tested on: Streptococcus salivarius
How it was run: as §1

SMILES	growth AUC (Coprococcus comes)	growth AUC (Escherichia coli ED1a)	growth AUC (Escherichia coli IAI1)	growth AUC (Eubacterium rectale)	growth AUC [1]	growth AUC (Lactobacillus gasseri)	growth AUC (Lactobacillus paracasei)	growth AUC (Odoribacter splanchnicus)	growth AUC [2]	growth AUC (Parabacteroides merdae)	growth AUC (Roseburia intestinalis)	growth AUC (Streptococcus salivarius)
COS(=O)(=O)[O-].Cn1c(-c2ccccc2)cc(-c2ccccc2)[n+]1C	1	0.98	0.974	1	0.985	0.964	0.981	1.01	0.985	0.974	0.948	0.97
CCS(=O)(=O)Cc1ccccc1OC(=O)NC	0.996	1	1	1.07	1.03	0.958	1.02	1	0.98	0.983	0.964	0.927
Clc1ccc(Cl)c(Cl)c1Cl	0.989	0.973	0.981	0.968	1.03	0.945	1.11	0.973	0.981	0.999	0.999	1.04
CCN(C(=O)n1nnn(-c2ccccc2Cl)c1=O)C1CCCCC1	0.942	0.969	0.989	0.956	1.01	1.01	0.827	0.97	0.682 (active)	0.411 (active)	0.938	0.971
CCC(C)c1cc([N+](=O)[O-])cc([N+](=O)[O-])c1OC(=O)C=C(C)C (stereo not drawn)	0.945	0.968	0.973	0.978	0.802	0.762	0.955	0.515 (active)	0.418 (active)	0.902	0.948	0.872
CCC(C)n1c(=O)[nH]c(C)c(Br)c1=O (stereo not drawn)	1.02	0.979	0.94	1.07	1.01	0.869	1.03	0.461	0.926	0.891	0.975	0.901
CCCCCCCCn1sccc1=O	0.958	0.944	0.938	0.868	0.83	0.757 (active)	1.01	0.597	0.129 (active)	0.00935 (active)	0.449 (active)	0.815
Clc1cccc(Cl)c1Cl	1.01	0.985	0.997	0.982	1	1.02	1.03	1	1	1.01	0.972	1.06
CCOC1Oc2ccc(OS(C)(=O)=O)cc2C1(C)C (stereo not drawn)	0.943	0.949	0.964	1.16	0.903	0.891	0.98	1.15	0.879	0.927	0.924	0.964
[Cl][Sn]([c]1ccccc1)([c]1ccccc1)[c]1ccccc1	0.0492 (active)	0.981	0.964	0.0221 (active)	0.897	0.383	0.83	0.0358 (active)	0.048 (active)	0.0101 (active)	0.0424 (active)	0.859
COc1ccccc1N	0.993	1	1	1.08	1.04	1.02	1.02	1.16	1.28	1.02	1.03	0.998
CCCC(Cn1cncn1)c1ccc(Cl)cc1Cl (stereo not drawn)	0.919	0.997	1.03	0.73 (active)	1.05	1.05	0.987	0.962	0.991	0.969	1.02	0.915
CCOP(=S)(OCC)Oc1cc(C)nc(N(CC)CC)n1	1.03	0.996	0.994	0.969	1.01	1.02	1.02	1.08	0.845	0.963	0.941	1
CC(C)(C)[C@@H](O)[C@H](Oc1ccc(Cl)cc1)n1cncn1	0.974	0.977	0.999	1.08	1.05	1.08	1.09	0.833	0.972	1.01	1.08	1.04
CNc1nc(C)c(C)c(OC(=O)N(C)C)n1	0.998	1.01	0.957	1.05	1.09	1.03	0.971	0.985	1.01	0.998	0.951	1.03
ClC1=C(Cl)[C@]2(Cl)[C@@H]3[C@H]4C[C@H]([C@@H]5O[C@H]45)[C@@H]3[C@@]1(Cl)C2(Cl)Cl	0.943	0.994	0.966	1.02	1.05	0.936	0.963	0.998	0.897	0.946	0.909	0.963
CCOC(=O)COc1cc(-c2nn(C)c(OC(F)F)c2Cl)c(F)cc1Cl	0.979	0.995	0.971	1.13	1.12	0.996	1.01	1	1.02	1	0.973	0.993
CCCCOC(=O)[C@@H](C)Oc1ccc(Oc2ccc(C#N)cc2F)cc1	1.01	1	0.966	1.11	1.01	0.87	0.939	1	0.704 (active)	0.971	0.997	0.954
CNC(=O)Oc1ccccc1OC(C)C	0.974	0.986	0.982	0.952	0.994	0.892	0.982	1.02	1.01	0.981	1.01	0.98
COC(=O)C(C)(Cl)Cl	0.987	0.977	1.02	0.934	1.03	1.18	1.03	0.956	1.05	1.04	1.12	0.979
C=C(C)[C@H]1Cc2c(ccc3c2O[C@@H]2COc4cc(OC)c(OC)cc4[C@@H]2C3=O)O1	0.986	1	1.01	0.973	1.06	0.878	0.954	0.917	0.935	0.94	0.935	1.02
COC(=O)c1ccccc1S(=O)(=O)NC(=O)Nc1nc(C)nc(OC)n1	0.975	0.963	0.958	1.05	0.913	0.934	0.933	1.07	0.977	0.962	0.978	0.935
CCOP(=S)(OCC)SCS(=O)(=O)CC	1.02	1.01	0.992	1.07	1.14	0.95	0.967	0.993	0.999	0.974	0.947	1.01
O=C(O)c1ccc(Cl)nc1	0.946	1.01	0.967	1.05	1.1	1.15	0.974	0.968	1.02	1.01	1.16	0.973
